Inconclusive results are not listed. Entries that show only a call come without a potency. Active and inactive are the calls of the source. Calls follow the shape of the dose curve; as a rule, active = well fitted inhibition curve with a large enough effect; inconclusive = small, poorly fitted or top-dose-only effect; inactive = flat fitted curve, though single readings scatter.

This assay has as its system Zika virus NS2B-NS3 protease. Kind of assay: Primary screen GU AMC qHTS for Zika virus inhibitors (AID 1347154). Also: nearly all actives have a fitted effect of over 70% in size. The conditions noted are these: Zika NS2B-NS3 unlinked protease, AMC fluorogenic substrate; series mostly up to 54.1 µM. A digest of the protocol: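 Unlinked Zika NS2B hydrophilic domain/NS3 protease domain noncovalent complex (25 nM final) in 10 mM Tris-HCl pH 8.0, 0.01% Tween 20, with AMC peptide substrate. Fluorescence (ex 340, em 450 nm) change over 15 min, room temperature; percent inhibition fitted to 4-parameter Hill equation.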
For the compound `Oc1ccc(Cl)c2cccnc12`, the Potency entry is “inactive”.

In the case of `CCCCCCCCCCCCCCNCCO`, the Potency result is “inactive”.

Consider `COc1cc2c(cc1OC)C(=O)C(CC1CCN(Cc3ccccc3)CC1)C2` (centres undefined), for which the Potency result is “inactive”.

`CC(=O)Nc1c(I)cc(I)c(C(=O)O)c1I`: the Potency entry is “inactive”.

Turning to `C=C1C[C@H]2[C@@H]3C=C(C)C4=CC(=O)CC[C@]4(C)[C@H]3CC[C@]2(C)[C@@]1(OC(C)=O)C(C)=O`, the Potency entry is “inactive”.

`CCOC(=O)/C=C(C)/C=C/C=C(C)/C=C/c1c(C)cc(OC)c(C)c1C`: the Potency entry was “inactive”.

Turning to `Cc1cccc(C)c1NC(=O)CN1CCN(CCCC(c2ccc(F)cc2)c2ccc(F)cc2)CC1`, the Potency result was “inactive”.

For the compound `CCC(C(=O)OCCN(CC)CC)c1ccccc1` (centres undefined), the Potency entry is “inactive”.

On to `O=C(OCCOCCO)c1ccccc1Nc1cccc(C(F)(F)F)c1`, for which the Potency entry is “inactive”.

Turning to `Cc1cc2c(cc1CC(=O)c1sccc1S(=O)(=O)Nc1onc(C)c1Cl)OCO2`, the Potency entry was “inactive”.

For `CC(=O)N(O)CCCCCNC(=O)CCC(=O)N(O)CCCCCNC(=O)CCC(=O)N(O)CCCCCN`, the Potency result is “inactive”.

Turning to `CC(Cc1cccc(C(F)(F)F)c1)NCCOC(=O)c1ccccc1` (centres undefined), the Potency result is “inactive”.

`COc1ccc(CN2CCN(C(c3ccc(F)cc3)c3ccc(F)cc3)CC2)c(OC)c1OC`: the Potency result was “inactive”.

Turning to `CCCCOc1cc(C(=O)NCCN(CC)CC)c2ccccc2n1`, the Potency entry is “inactive”.

Regarding `CCCCOc1ccc(C(=O)CCN2CCCCC2)cc1`, the Potency entry is “inactive”.

On to `O=C(Nc1ccc(Cl)c(Cl)c1)C1CC1`, for which the Potency entry is “inactive”.

Regarding `COc1ccc(/C=C/C(=O)c2ccc(OC)cc2OC)cc1`, the Potency result was “inactive”.

With `O=C(N/N=C/c1ccccc1O)c1ccncc1`, the Potency result is “inactive”.

Consider `O=C1c2ccccc2C(=O)C1c1ccccc1`, for which the Potency result is “inactive”.

Take `NCCCC[C@H](N[C@@H](CCc1ccccc1)C(=O)O)C(=O)N1CCC[C@H]1C(=O)O`: the Potency entry is “inactive”.

Turning to `CN(C)CC/C=C1/c2ccccc2COc2ccc(CC(=O)O)cc21`, the Potency result is “inactive”.

For `CC(O)(P(=O)(O)O)P(=O)(O)O`, the Potency result was “inactive”.

As for `CCCCC(=O)O[C@]1(C(=O)CO)CC[C@H]2[C@@H]3CCC4=CC(=O)CC[C@]4(C)[C@H]3[C@@H](O)C[C@@]21C`, the Potency entry was “inactive”.

For `CN1CCN(CCCN2c3ccccc3Sc3ccc(S(=O)(=O)N(C)C)cc32)CC1`, the Potency result was “inactive”.

In the case of `COc1cc(N)c(Cl)cc1C(=O)NC1CCN(CCCOc2ccc(F)cc2)CC1OC` (centres undefined), the Potency result was “inactive”.

Consider `C[C@@H]1CN(CCCn2c3ccccc3c3ccccc32)C[C@H](C)N1`, for which the Potency entry was “inactive”.

Take `C=C(CC)C(=O)c1ccc(OCC(=O)O)c(Cl)c1Cl`: the Potency result is “inactive”.

For the compound `Cc1ncc(CSSCc2cnc(C)c(O)c2CO)c(CO)c1O`, the Potency result was “inactive”.

As for `CC(C)COC(=O)c1ccc(N)cc1`, the Potency entry was “inactive”.

Regarding `CCCCc1nc(Cl)c(CO)n1Cc1ccc(-c2ccccc2-c2nn[nH]n2)cc1`, the Potency result was “inactive”.

For `CCOC(=O)OC(C)OC1=C(C(=O)Nc2ccccn2)N(C)S(=O)(=O)c2ccccc21` (centres undefined), the Potency result is “inactive”.

Turning to `Cc1c(N(C)CS(=O)(=O)O)c(=O)n(-c2ccccc2)n1C`, the Potency entry is “inactive”.

For `CCN(CCCCOC(=O)c1ccc(OC)c(OC)c1)C(C)Cc1ccc(OC)cc1` (centres undefined), the Potency entry was “inactive”.

With `CN1[C@@H]2CC[C@H]1CC(OC(=O)c1c[nH]c3ccccc13)C2` (some centres undefined), the Potency entry is “inactive”.

As for `NC(=O)CC[C@@H]1NC(=O)[C@H](Cc2ccccc2)NC(=O)[C@H](Cc2ccc(O)cc2)NC(=O)CCSSC[C@@H](C(=O)N2CCC[C@H]2C(=O)N[C@@H](CCCN=C(N)N)C(=O)NCC(N)=O)NC(=O)[C@H](CC(N)=O)NC1=O`, the Potency entry was “inactive”.

For `CC[C@@H](CO)NCCN[C@@H](CC)CO`, the Potency result was “inactive”.

As for `CC(=O)OCC(=O)NCCCOc1cccc(CN2CCCCC2)c1`, the Potency entry was “inactive”.

As for `Cc1c(F)c(N2CCNC(C)C2)cc2c1c(=O)c(C(=O)O)cn2C1CC1` (centres undefined), the Potency entry is “inactive”.

For the compound `CCN1CCC[C@H]1CNC(=O)c1c(OC)ccc(Br)c1OC`, the Potency result is “inactive”.

Source of the values: PubChem BioAssay (NCATS).
